Experimental data: the supplement of paper PMC11732987, “Enantioselective OTUD7B fragment discovery through chemoproteomics screening and high-throughput optimisation” (Communications Chemistry, 2025)

Tests used:
Test in all cases: log2 ratio of Biotin-Ahx-Ub-VS probe labelling (fragment/DMSO); higher = less target engagement (more negative = stronger competition), active = hit call of the paper (q ≤ 0.05, log2 ratio ≤ -1)
Conditions in all cases: compound concentration: 200 uM; treatment time: 3 h
USP19 = target: T1, USP19 (UniProt O94966)
T1 sequence (whole entry): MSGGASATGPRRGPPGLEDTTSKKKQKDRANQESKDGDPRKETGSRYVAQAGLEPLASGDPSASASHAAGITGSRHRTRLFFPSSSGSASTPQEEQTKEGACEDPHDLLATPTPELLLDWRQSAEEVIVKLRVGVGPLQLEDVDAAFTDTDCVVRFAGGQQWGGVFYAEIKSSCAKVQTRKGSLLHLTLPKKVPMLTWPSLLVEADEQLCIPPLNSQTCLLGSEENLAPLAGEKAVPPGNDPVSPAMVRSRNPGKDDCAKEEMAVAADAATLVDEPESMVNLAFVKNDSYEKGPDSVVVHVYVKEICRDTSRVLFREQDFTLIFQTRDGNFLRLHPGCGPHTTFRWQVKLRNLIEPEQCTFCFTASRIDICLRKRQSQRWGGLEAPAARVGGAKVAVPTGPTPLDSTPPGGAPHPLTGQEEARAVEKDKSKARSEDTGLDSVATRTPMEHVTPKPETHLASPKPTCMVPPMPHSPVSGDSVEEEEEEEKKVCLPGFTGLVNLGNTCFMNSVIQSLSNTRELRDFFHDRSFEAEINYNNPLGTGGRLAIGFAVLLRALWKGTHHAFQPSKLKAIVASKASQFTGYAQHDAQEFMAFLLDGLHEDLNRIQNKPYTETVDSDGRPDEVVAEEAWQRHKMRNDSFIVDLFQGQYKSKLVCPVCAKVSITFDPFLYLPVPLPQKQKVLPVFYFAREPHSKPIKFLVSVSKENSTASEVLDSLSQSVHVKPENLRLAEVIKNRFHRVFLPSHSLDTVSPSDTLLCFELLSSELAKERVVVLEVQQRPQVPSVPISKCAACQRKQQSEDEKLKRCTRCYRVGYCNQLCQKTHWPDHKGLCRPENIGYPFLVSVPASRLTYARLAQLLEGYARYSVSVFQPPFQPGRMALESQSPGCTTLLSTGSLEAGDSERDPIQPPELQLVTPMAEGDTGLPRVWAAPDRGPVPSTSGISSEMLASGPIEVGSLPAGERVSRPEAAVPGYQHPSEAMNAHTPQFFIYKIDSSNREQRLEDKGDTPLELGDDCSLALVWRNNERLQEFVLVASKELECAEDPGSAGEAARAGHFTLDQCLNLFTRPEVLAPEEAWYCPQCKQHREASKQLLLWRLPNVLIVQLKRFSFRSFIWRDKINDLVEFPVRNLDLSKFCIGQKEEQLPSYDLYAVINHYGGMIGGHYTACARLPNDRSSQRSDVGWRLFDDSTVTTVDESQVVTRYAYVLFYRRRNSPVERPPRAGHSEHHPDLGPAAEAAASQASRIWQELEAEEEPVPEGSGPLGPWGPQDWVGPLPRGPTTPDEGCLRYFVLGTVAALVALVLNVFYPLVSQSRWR
Outline: (§1)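 Using Biotin-Ahx-Ub-VS at 0.5 µM final for 1 h, DUBs were labelled in HEK293T lysate (495 µg per sample) that had first been treated in triplicate with fragment at 200 µM or vehicle for 3 h. NeutrAvidin enrichment, LysC and trypsin digestion and diaPASEF LC-MS/MS followed. Spectronaut label-free quantities were global-median-normalised. Values are average log2 fragment/vehicle ratios by unpaired t-test, using proteins with ≥2 unique peptides.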

USP22 = target: T2, USP22 (UniProt Q9UPT9)
T2 sequence (whole entry): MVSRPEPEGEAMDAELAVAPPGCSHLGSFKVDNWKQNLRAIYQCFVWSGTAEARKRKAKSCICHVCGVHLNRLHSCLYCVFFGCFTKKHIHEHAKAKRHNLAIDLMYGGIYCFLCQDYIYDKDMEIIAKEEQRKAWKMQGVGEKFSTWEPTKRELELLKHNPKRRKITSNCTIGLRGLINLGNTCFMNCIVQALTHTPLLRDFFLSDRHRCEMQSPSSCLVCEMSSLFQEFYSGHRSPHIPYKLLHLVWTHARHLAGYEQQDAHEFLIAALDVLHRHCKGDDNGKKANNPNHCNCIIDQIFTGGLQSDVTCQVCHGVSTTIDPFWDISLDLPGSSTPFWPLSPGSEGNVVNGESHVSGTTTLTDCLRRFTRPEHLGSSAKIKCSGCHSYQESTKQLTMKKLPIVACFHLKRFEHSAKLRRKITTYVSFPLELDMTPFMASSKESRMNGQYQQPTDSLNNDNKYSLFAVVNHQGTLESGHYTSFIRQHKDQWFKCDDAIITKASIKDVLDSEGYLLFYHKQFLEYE
Outline: as §1

USP24 = USP24 (UniProt Q9UPU5)
Outline: as §1

USP25 = target: T3, USP25 (UniProt Q9UHP3)
T3 sequence (whole entry): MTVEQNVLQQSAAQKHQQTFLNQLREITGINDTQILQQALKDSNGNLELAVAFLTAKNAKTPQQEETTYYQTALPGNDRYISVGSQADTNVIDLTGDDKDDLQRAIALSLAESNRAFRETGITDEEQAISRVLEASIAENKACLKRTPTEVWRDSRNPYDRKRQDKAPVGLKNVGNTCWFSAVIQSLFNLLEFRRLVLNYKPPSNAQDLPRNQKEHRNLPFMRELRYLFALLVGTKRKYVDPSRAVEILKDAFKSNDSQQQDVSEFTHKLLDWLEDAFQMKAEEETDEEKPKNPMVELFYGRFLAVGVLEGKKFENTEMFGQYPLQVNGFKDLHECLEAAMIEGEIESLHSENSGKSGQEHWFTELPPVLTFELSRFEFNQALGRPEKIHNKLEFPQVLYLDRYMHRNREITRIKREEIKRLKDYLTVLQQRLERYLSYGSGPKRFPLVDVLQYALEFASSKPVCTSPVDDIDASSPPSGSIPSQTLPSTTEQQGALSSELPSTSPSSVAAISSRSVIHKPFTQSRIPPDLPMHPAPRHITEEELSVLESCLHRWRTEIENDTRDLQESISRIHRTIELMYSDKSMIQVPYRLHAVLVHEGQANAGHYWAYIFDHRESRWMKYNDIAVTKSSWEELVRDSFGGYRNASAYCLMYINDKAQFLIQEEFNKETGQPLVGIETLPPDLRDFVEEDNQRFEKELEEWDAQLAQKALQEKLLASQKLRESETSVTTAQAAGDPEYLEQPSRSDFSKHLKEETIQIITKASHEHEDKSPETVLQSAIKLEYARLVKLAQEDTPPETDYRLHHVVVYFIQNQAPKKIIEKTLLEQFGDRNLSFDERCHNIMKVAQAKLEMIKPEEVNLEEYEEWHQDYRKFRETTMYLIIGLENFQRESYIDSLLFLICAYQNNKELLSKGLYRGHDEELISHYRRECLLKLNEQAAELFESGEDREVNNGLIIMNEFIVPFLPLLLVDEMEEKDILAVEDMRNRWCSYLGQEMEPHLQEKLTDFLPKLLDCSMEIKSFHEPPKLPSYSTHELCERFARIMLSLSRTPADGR
Outline: as §1

USP28 = target: T4, USP28 (UniProt Q96RU2)
T4 sequence (whole entry): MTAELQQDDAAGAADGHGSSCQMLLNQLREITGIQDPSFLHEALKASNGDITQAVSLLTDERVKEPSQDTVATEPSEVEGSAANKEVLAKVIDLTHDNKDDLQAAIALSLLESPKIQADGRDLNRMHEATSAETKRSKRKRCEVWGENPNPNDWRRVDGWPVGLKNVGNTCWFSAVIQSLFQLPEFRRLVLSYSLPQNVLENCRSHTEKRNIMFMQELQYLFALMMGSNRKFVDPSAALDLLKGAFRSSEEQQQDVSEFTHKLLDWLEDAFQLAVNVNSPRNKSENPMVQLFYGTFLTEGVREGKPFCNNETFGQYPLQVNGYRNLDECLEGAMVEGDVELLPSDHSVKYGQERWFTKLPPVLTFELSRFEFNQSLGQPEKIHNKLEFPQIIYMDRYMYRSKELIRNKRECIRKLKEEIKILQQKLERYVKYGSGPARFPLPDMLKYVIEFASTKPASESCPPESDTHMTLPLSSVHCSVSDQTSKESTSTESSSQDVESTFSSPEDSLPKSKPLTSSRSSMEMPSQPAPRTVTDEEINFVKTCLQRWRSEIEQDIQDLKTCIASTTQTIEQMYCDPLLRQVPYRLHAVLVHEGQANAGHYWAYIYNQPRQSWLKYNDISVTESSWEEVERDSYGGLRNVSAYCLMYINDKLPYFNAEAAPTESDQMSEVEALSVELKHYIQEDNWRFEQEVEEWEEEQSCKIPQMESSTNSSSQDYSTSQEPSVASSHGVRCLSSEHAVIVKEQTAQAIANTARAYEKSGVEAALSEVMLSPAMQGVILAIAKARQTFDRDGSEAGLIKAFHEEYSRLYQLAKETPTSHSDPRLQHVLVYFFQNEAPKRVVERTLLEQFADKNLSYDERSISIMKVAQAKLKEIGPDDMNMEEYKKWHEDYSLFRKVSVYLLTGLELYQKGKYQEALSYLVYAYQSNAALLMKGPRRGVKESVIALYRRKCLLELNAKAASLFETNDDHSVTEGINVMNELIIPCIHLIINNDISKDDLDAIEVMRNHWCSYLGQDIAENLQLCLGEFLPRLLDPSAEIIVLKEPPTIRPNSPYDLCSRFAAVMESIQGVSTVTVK
Outline: as §1

Measured: log2 ratio of Biotin-Ahx-Ub-VS probe labelling

Chain of USP24 (Q9UPU5 whole entry): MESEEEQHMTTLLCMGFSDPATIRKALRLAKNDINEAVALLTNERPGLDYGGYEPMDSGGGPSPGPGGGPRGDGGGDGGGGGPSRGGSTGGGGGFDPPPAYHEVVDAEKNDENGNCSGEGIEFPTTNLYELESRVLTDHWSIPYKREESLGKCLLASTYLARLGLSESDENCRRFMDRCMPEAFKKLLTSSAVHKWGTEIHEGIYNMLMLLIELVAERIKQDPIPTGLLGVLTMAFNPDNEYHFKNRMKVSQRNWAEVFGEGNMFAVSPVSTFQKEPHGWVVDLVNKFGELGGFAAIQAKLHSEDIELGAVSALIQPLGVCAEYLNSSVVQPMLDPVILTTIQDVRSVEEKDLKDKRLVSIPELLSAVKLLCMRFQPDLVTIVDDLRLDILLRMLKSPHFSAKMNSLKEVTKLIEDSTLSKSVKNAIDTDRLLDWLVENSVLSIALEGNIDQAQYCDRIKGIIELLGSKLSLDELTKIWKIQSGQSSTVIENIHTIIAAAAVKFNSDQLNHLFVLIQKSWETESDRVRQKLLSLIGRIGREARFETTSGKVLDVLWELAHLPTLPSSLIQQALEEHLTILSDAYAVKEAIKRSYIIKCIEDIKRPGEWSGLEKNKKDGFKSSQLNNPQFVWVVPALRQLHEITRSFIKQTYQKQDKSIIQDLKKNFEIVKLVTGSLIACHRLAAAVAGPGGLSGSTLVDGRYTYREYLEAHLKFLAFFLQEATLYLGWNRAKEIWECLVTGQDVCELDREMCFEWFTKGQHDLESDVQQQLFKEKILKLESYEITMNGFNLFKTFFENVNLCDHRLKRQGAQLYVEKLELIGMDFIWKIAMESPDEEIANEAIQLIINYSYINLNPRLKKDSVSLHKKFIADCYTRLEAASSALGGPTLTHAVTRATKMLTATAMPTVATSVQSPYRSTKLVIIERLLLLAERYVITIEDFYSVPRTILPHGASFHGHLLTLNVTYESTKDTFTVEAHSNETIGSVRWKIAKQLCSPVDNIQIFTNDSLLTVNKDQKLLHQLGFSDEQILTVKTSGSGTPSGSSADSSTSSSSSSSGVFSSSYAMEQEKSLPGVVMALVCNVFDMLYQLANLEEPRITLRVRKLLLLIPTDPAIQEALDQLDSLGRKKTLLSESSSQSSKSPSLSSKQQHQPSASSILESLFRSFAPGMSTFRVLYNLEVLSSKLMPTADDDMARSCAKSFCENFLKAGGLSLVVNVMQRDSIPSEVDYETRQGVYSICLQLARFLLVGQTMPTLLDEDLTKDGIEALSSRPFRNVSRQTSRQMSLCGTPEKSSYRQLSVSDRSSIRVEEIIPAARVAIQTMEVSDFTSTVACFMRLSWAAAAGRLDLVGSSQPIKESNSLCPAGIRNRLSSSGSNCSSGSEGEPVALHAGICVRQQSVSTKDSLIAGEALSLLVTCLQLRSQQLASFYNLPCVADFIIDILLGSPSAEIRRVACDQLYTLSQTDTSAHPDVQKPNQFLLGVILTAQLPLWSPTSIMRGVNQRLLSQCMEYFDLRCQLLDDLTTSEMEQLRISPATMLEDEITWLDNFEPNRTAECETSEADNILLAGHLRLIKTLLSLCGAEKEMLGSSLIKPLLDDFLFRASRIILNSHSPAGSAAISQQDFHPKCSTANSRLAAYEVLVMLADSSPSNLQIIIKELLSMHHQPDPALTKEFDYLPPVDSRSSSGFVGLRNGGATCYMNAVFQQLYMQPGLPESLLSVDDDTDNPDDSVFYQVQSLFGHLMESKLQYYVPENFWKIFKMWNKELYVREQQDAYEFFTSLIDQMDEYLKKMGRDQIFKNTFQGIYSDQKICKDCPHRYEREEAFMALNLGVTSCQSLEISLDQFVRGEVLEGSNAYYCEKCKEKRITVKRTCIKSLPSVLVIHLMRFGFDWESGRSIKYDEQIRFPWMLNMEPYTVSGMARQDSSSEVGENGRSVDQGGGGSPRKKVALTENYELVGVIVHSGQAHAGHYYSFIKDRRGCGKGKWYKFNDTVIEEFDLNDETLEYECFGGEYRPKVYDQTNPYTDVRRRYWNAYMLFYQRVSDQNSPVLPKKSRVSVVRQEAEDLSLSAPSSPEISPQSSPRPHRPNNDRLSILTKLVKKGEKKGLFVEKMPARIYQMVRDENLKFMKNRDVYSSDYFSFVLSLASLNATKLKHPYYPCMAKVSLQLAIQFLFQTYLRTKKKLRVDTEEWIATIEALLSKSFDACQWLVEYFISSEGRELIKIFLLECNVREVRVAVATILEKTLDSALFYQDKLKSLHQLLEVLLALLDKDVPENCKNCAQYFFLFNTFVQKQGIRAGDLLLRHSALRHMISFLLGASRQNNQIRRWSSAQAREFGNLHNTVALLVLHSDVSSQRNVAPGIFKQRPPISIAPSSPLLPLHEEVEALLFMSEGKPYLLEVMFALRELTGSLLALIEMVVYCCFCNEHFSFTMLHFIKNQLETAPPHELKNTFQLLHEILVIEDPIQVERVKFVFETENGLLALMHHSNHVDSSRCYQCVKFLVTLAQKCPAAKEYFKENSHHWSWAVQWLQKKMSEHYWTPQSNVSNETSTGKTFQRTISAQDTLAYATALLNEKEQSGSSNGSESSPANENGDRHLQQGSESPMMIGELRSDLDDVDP

O=C(CCl)Nc1ccc(F)cc1F
inactive: USP19 -0.101 | USP22 -0.241 | USP24 -0.312 | USP25 -0.265 | USP28 -0.838
